Source: PubChem BioAssay (NCI)
About 83,000 compounds went through this panel and 20% of them were active in at least one assay; those are over-represented in the sample as a whole.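 Cell lines were cultured in 96-well plates, exposed to a single compound concentration, and assessed for percent growth 48 hours later.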 Values without a mark were called inactive. Active and inactive are the calls of the source. The calls were made as follows: active = growth percent below 10; inactive = the rest.

Legend:
Test in all cases: NCI-60 one-dose screen, 48 h (100 = growth as untreated, 0 = no growth, -100 = all killed)
Conditions in all cases: 10 µM unless noted
SK-MEL-2 melanoma = test system: SK-MEL-2 melanoma
EKVX NSCLC = test system: EKVX NSCLC
SN12C renal = test system: SN12C renal
UO-31 renal = test system: UO-31 renal
TK-10 renal = test system: TK-10 renal
ACHN renal = test system: ACHN renal
CAKI-1 renal = test system: CAKI-1 renal
A498 renal = test system: A498 renal
CCRF-CEM leukemia = test system: CCRF-CEM leukemia
MOLT-4 leukemia = test system: MOLT-4 leukemia
SR leukemia = test system: SR leukemia
RPMI-8226 leukemia = test system: RPMI-8226 leukemia
OVCAR-8 ovarian = test system: OVCAR-8 ovarian
OVCAR-5 ovarian = test system: OVCAR-5 ovarian
OVCAR-4 ovarian = test system: OVCAR-4 ovarian
SK-OV-3 ovarian = test system: SK-OV-3 ovarian
IGROV1 ovarian = test system: IGROV1 ovarian
OVCAR-3 ovarian = test system: OVCAR-3 ovarian
HS 578T breast = test system: HS 578T breast
NCI/ADR-RES ovarian = test system: NCI/ADR-RES ovarian

Compound	growth (SK-MEL-2 melanoma)	growth (EKVX NSCLC) [%]	growth (SN12C renal)	growth (UO-31 renal)	growth (TK-10 renal)	growth (ACHN renal)	growth (CAKI-1 renal)	growth (A498 renal)	growth (CCRF-CEM leukemia)	growth (MOLT-4 leukemia)	growth (SR leukemia)	growth (RPMI-8226 leukemia)	growth (OVCAR-8 ovarian)	growth (OVCAR-5 ovarian) [%]	growth (OVCAR-4 ovarian)	growth (SK-OV-3 ovarian) [%]	growth (IGROV1 ovarian)	growth (OVCAR-3 ovarian)	growth (HS 578T breast)	growth (NCI/ADR-RES ovarian)
Cc1cc(Nc2ccc(C(=O)N3CCCC3)cc2)nc(NCCCNc2ccnc3cc(Cl)ccc23)n1	99.5%	101	85%	86.7%	106%	99%	99.1%	95.2%	65.3%	36.9%	19.1%	74.8%	108%	103	70%	101	76.2%	90.3%	92.3%	99.8%
Cc1c(CN)cc(-c2ccc(Cl)cc2)n1-c1ccccc1	90.2%	82.6	87.6%	59.2%	66.3%	74.7%	40.7%	-7.73% (active)	81.7%	82.3%	77.5%	66.7%	74.8%	80.9	40.3%	85.4	48.1%	106%	87.9%	88.1%
C=CC(=O)Nc1ccc(Oc2nccc(Nc3nnc(-c4ccc(C)cc4)s3)n2)cc1	79.4%	103	84%	55.7%	135%	68.5%	41.1%	83.3%	50.5%	68.6%	36.2%	61.8%	81.4%	105	99%	78	62.5%	43%	67.4%	59.1%
[2H]C([2H])([2H])Oc1ccc(F)cc1/C=C/C(=O)/C=C(O)/C=C/c1cc(F)ccc1OC([2H])([2H])[2H]	98.2%	107	90.7%	91.5%	121%	106%	93.6%	99.4%	86.9%	75.1%	69.4%	90%	88.8%	111	84.3%	104	105%	95.6%	104%	89.9%
CCCCC#Cc1c(I)n(C)c(=O)[nH]c1=O	63.2%	52.9	39.4%	-78% (active)	50%	-75.7% (active)	-54.2% (active)	94.2%	-51.4% (active)	-61.1% (active)	-35.9% (active)	19.2%	-12.4% (active)	80.2	-80.2% (active)	95.5	-92.5% (active)	-90.7% (active)	-6.87% (active)	85.7%
COc1ccc(-c2nn(-c3ccccc3)cc2/C=C/C(=O)NNC(=O)Nc2ccc(C)cc2)cc1	102%	97.2	97%	84.2%	99%	102%	91.5%	109%	47.4%	43%	64%	93.3%	98.1%	103	101%	92.8	93%	107%	99.7%	92.8%
O=S(=O)(Nc1cc(Sc2cccc3cccnc23)c(O)c2ccccc12)c1ccccc1	13.4%	36.4	29.6%	23.7%	23.4%	16.9%	25.9%	70.4%	4.22% (active)	-7.99% (active)	5.4% (active)	-4.98% (active)	9.56% (active)	47.1	-100% (active)	52.1	10.4%	-81.2% (active)	40.3%	8.88% (active)
O=S1(=O)C=C(c2ccccc2)C(c2ccccc2)=C1	52.1%	90.1	12.8%	-6.37% (active)	-37.1% (active)	-47.4% (active)	-15.6% (active)	79.5%	2.77% (active)	1.8% (active)	-3.82% (active)	4.61% (active)	6.07% (active)	85.1	27.6%	88.8	11.7%	-86% (active)	-5.2% (active)	8.7% (active)
CCCn1cnc2c(c1=N)C(c1ccc(F)cc1)c1sc3c(F)cccc3c1O2 (stereo not given)	45.8%	76.5	58.6%	53.9%	80.3%	56.8%	30.6%	51.1%	20.4%	43.8%	28.8%	39.7%	59.1%	81.4	76.7%	71	46.2%	10.5%	28.7%	31.1%
COc1ccc2c(c1)c(-c1nc(-c3c[nH]c4ncccc34)cs1)cn2CCO	48.7%	34.9	63.5%	16.1%	58.3%	26.7%	35.5%	-0.474% (active)	41.3%	55%	37.8%	39.9%	56.2%	68.2	42.1%	30	43.4%	78.7%	33.5%	76%
Nc1nc(NC(=O)Nc2ccc(C(=O)O)cc2)nn1-c1ccc(S(N)(=O)=O)cc1	110%	105	89.5%	80.7%	106%	99.6%	90.3%	90.6%	99.4%	93.1%	99.5%	102%	86.8%	95.9	103%	107	94%	95.7%	88.1%	103%
Cc1ccc(N2C(=O)CCC2=O)cc1	84.8%	95.1	95.3%	97.9%	89.9%	103%	96.9%	82.3%	108%	101%	104%	103%	108%	96.3	103%	99.7	113%	102%	99.4%	98.5%
COC(=O)CCC/C=C\C[C@H]1C=CC(=O)/C1=C/C[C@@H](O)C/C=C\CC(F)(F)F	-3.66% (active)	47.1	-6.2% (active)	-68.9% (active)	-2.5% (active)	-47.7% (active)	1.42% (active)	109%	-9.32% (active)	2.73% (active)	4% (active)	-11.8% (active)	8.95% (active)	39	34%	77.4	12.1%	-3.96% (active)	41.9%	14%
O=C1/C(=C/c2ccccn2)NC(=S)N1c1ccccc1Cl	119%	75	58.1%	36.4%	79.9%	53.3%	66%	89.5%	9.35% (active)	33.4%	19.3%	52.8%	30.4%	68.4	34.9%	111	46.1%	53.7%	72.5%	50.8%
Cc1ccc2c(=O)cc(C(=O)Nc3sc4c(c3C(=O)NCc3cccnc3)CCCC4)oc2c1C	109%	103	95.3%	78.5%	116%	96.8%	90.6%	89.1%	93%	90.3%	89.8%	102%	98.4%	105	105%	100	100%	106%	91.7%	98.9%
c1nc2ccc(-c3cc4ccc5[nH]ncc5c4c4c3CCCC4)cc2[nH]1	43%	93	76.4%	92.9%	61.7%	52.2%	54%	49.9%	31%	33.8%	8.69% (active)	58.1%	78.5%	69.3	88%	50.2	36%	89.5%	65.2%	110%
